Inconclusive results are not listed. The source made the active and inactive calls. Unless noted, calls come from the whole dose curve; as a rule, active = well fitted curve in the direction sought with a large enough effect in the repeat runs; inconclusive = weak or mixed curves; inactive = no such curve, though single readings can be large; an effect the other way counts as inactive or inconclusive.
Experiments:
[1] = biological target: Thyrotropin receptor (Homo sapiens) (UniProt P16473); assay: qHTS assay to identify small molecule agonists of the thyroid stimulating hormone receptor (TSHR) signaling pathway (AID 1224843; calls by dose curve; note: nearly all actives have a fitted effect of over 45% in size)
Chain of Thyrotropin receptor (Homo sapiens) (P16473 whole entry, looked up): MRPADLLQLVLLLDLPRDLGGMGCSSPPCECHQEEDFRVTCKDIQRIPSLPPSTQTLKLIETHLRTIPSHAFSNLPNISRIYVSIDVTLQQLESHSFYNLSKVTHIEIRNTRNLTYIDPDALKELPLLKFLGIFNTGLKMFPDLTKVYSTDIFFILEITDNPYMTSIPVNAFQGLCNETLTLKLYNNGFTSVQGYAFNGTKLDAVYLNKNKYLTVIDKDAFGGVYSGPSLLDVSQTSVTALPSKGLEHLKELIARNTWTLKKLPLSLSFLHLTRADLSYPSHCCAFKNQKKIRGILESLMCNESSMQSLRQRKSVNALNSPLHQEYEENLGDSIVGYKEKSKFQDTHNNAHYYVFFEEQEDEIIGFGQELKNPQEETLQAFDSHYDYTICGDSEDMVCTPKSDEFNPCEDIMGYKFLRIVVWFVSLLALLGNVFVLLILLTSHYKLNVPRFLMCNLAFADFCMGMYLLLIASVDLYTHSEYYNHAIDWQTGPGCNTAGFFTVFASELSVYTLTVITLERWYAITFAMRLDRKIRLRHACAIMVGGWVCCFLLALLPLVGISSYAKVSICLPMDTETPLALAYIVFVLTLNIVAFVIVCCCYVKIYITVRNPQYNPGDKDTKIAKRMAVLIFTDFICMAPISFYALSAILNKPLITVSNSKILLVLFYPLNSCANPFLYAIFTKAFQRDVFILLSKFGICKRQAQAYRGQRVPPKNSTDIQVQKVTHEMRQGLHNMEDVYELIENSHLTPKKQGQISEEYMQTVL
Outline: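 Agonist-mode screen: TSHR HEK293 cells received test chemicals for half an hour at room temperature, then HTRF cAMP detection reagents for one hour prior to fluorescence measurement. Each chemical ran as a 15-concentration series, triplicated.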

[2] = qHTS assay to identify small molecule agonists of the hypoxia (HIF-1) signaling pathway - cell viability counter screen (AID 1224844; calls by dose curve; note: nearly all actives have a fitted effect of over 50% in size)
Outline: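 CellTiter-Glo luminescence read-out, 30 min RT, taken in the same wells as the beta-lactamase HRE reporter assay; HRE-bla ME-180 cells, 0.5% dialyzed FBS, 17 hr compound treatment at 37C, 5% CO2.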

[3] = qHTS assay to identify small molecule agonists of H2AX (AID 1224845; active = well fitted activation curve with a large enough effect in the signal ratio in the repeat runs, not every such curve was filed as active; the % refers to the signal ratio)
Outline: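 Wild-type CHO-K1 cells, plated overnight, exposed 3hr at 37C to 15 concentrations (0.76% DMSO final). Lysed, then HTRF anti-pH2AX (S139) cryptate and anti-H2AX-d2 antibodies, 24 hr room temperature; 665/620 nm emission read.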

[4] = qHTS assay to identify small molecule agonists of the hypoxia (HIF-1) signaling pathway (AID 1224846; active = well fitted activation curve with a large enough effect in the signal ratio in the repeat runs, not every such curve was filed as active; the % refers to the signal ratio)
Outline: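 Beta-lactamase FRET read-out (CCF4-AM substrate) from ME-180 cells carrying an HRE-driven bla reporter, after 17 hrs compound exposure at 37C/5% CO2. Cells were seeded at 2,000 per well in 0.5% dialyzed FBS medium and preincubated 5 hrs.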

[5] = qHTS assay to identify small molecule agonists of H2AX - cell viability counter screen (AID 1224847; calls by dose curve; note: top concentration of the series differs between compounds; nearly all actives have a fitted effect of over 30% in size)
Outline: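 For this counter screen, overnight-attached CHO-K1 cells received test compounds (15 concentrations, 0.76% DMSO final); 3 hr later at 37C, CellTiter-Glo reagent was added and luminescence recorded after 30 min at room temperature.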

[6] = qHTS RealTime-Glo MT Cell Viability Assay in HepG2 cells - 24 hour (AID 1224867); note: nearly all actives have a fitted effect of over 50% in size
Outline: (§1)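 Compound treatment began 5 h after plating HepG2 cells (600/well) with NanoLuc luciferase and prosubstrate. Plates stayed at 37 C for 40 h; luminescence was captured at six time points, 0 h through 40 h.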

[7] = qHTS RealTime-Glo MT Cell Viability Assay in HEK293 cells - 32 hour (AID 1224868); note: top concentration of the series differs between compounds; nearly all actives have a fitted effect of over 50% in size
Outline: (§2)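 Quantitative high-throughput screen of the Tox21 10K library in HEK293: cells and RealTime-Glo reagents plated together, compound added at 5 h, luminescence monitored through 40 h at 37 C.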

[8] = A CellTox Green Cytotoxicity Assay to monitor cytotoxicity in HEK293 cells - 0 hour (AID 1224869); note: nearly all actives have a fitted effect of over 50% in size
Outline: (§3)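 Read-out: fluorescence of a cell-impermeant cyanine dye staining DNA of dead cells, proportional to cytotoxicity. HEK293, 600 cells/well with reagent, compound (23 nL DMSO) added after 5 h; reads at 0, 8, 16, 24, 32, 40 h.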

[9] = A CellTox Green Cytotoxicity Assay to monitor cytotoxicity in HEK293 cells - 40 hour (AID 1224871); note: nearly all actives have a fitted effect of over 45% in size
Outline: as §3

[10] = qHTS RealTime-Glo MT Cell Viability Assay in HEK293 cells - 16 hour (AID 1224872)
Outline: as §2

[11] = qHTS RealTime-Glo MT Cell Viability Assay in HepG2 cells - 8 hour (AID 1224873); note: nearly all actives have a fitted effect of over 55% in size
Outline: (§4)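 HepG2 cells (600/well) mixed with RealTime-Glo MT reagent, settled 5 h at 37 C/5% CO2 before compound addition. Nonlytic NanoLuc luminescence from viable-cell prosubstrate reduction read repeatedly during 40 h treatment at 37 C.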

[12] = qHTS RealTime-Glo MT Cell Viability Assay in HEK293 cells - 40 hour (AID 1224874); details: RealTime-Glo luminescence; max response: hits give low values; note: nearly all actives have a fitted effect of over 50% in size
Outline: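 Luminescence readout at each listed time point; HEK293, 600 cells/well, RealTime-Glo MT reagent added with cells; compounds pinned (23 nL in DMSO) after 5 h at 37 C; continuous culture at 37 C.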

[13] = A CellTox Green Cytotoxicity Assay to monitor cytotoxicity in HEK293 cells - 24 hour (AID 1224875); note: nearly all actives have a fitted effect of over 45% in size
Outline: as §3

[14] = A CellTox Green Cytotoxicity Assay to monitor cytotoxicity in HepG2 cells - 16 hour (AID 1224876); note: nearly all actives have a fitted effect of over 45% in size
Outline: (§5)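 HepG2, 600 cells/well premixed w/ CellTox Green; 5 h settle, 37 C/5% CO2; pintool cpd add (DMSO); 37 C, 40 h; fluorescence read at 0, 8, 16, 24, 32, 40 h.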

[15] = qHTS RealTime-Glo MT Cell Viability Assay in HepG2 cells - 32 hour (AID 1224877); note: nearly all actives have a fitted effect of over 55% in size
Outline: as §1

[16] = A CellTox Green Cytotoxicity Assay to monitor cytotoxicity in HepG2 cells - 24 hour (AID 1224878); note: nearly all actives have a fitted effect of over 45% in size
Outline: as §5

[17] = A CellTox Green Cytotoxicity Assay to monitor cytotoxicity in HepG2 cells - 40 hour (AID 1224879); note: nearly all actives have a fitted effect of over 40% in size
Outline: as §5

[18] = qHTS assay to identify small molecule antagonists of the estrogen related receptor (ERR) signaling pathway from Tox21 library (AID 1224848); note: nearly all actives have a fitted effect of over 50% in size
Outline: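 Quantitative high-throughput format: ERR reporter cells (2,000/well) pre-incubated 6 h, treated 18 h at 37 C with compounds in DMSO alongside positive and negative controls, then read by ONE-Glo luminescence.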

[19] = qHTS assay to identify small molecule agonists of the estrogen related receptor (ERR) signaling pathway from Tox21 library (AID 1224849; calls by dose curve; note: nearly all actives have a fitted effect of over 15% in size); details: ERR reporter cell line, ONE-Glo luciferase, 18 h; at 92.4 µM (top of the series) unless noted
Outline: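 Luminescence readout (ONE-Glo, 30 min RT) after 18 h compound exposure at 37 C of NTP-supplied ERR reporter cells; cells were plated 6 h before compound addition by pin tool.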

[20] = qHTS RealTime-Glo MT Cell Viability Assay in HepG2 cells - 40 hour (AID 1224870); note: nearly all actives have a fitted effect of over 50% in size
Outline: as §4
% is set by controls: 0 for no effect and ±100 for the full control effect.

COc1cc2c(cc1OC)[C@@H]1CC(=O)[C@@H](CC(C)C)CN1CC2
inactive: Potency [1] | outcome [2] | outcome [3] | outcome [4] | Potency [5] | outcome [6] | Potency [7] | outcome [8] | Potency [9] | Potency [10] | outcome [11] | max response [12] -11.9% | outcome [13] | outcome [14] | outcome [15] | outcome [16] | Potency [17]

CC(C)C(=O)OCCc1ccccc1
inactive: Potency [1] | outcome [2] | outcome [3] | outcome [4] | Potency [5] | outcome [6] | Potency [7] | outcome [8] | Potency [10] | outcome [11] | max response [12] -2.86% | outcome [13] | outcome [14] | outcome [15] | outcome [16] | Potency [17]

CCCCCCCCCCCCCC
inactive: Potency [1] | outcome [2] | outcome [3] | outcome [4] | Potency [18] | activity change, positive = activation [19] 2.93% | outcome [6] | Potency [7] | outcome [8] | outcome [20] | Potency [9] | Potency [10] | outcome [11] | max response [12] 3.06% | outcome [13] | outcome [14] | outcome [15] | outcome [16] | Potency [17]

CCN(C)C(=O)Oc1cccc([C@H](C)N(C)C)c1
inactive: Potency [1] | outcome [2] | outcome [3] | outcome [4] | Potency [5] | outcome [6] | Potency [7] | outcome [8] | outcome [20] | Potency [10] | outcome [11] | max response [12] 1.94% | outcome [13] | outcome [14] | outcome [15] | Potency [17]

CC(C)(C)c1cc(CCC(=O)NN)cc(C(C)(C)C)c1O
inactive: Potency [1] | outcome [2] | outcome [3] | outcome [4] | Potency [18] | activity change, positive = activation [19] -9% | outcome [6] | Potency [7] | outcome [8] | outcome [20] | Potency [10] | outcome [11] | max response [12] -14% | outcome [13] | outcome [14] | outcome [15]

CCOC(=O)CC(=O)c1ccccc1
inactive: Potency [1] | outcome [2] | outcome [3] | outcome [4] | outcome [6] | Potency [7] | outcome [8] | Potency [10] | outcome [11] | max response [12] 10.1% | outcome [13] | outcome [14] | outcome [15] | outcome [16] | Potency [17]

C[C@@H](O)[C@H]1C(=O)N2C(C(=O)O)=C(SCCN=CN)C[C@H]12
inactive: Potency [1] | outcome [2] | outcome [3] | Potency [18] | activity change, positive = activation [19] 5.47% [at 42.5 µM] | outcome [6] | Potency [7] | outcome [8] | outcome [20] | Potency [9] | Potency [10] | outcome [11] | max response [12] 2.62% | outcome [13] | outcome [14] | outcome [15] | outcome [16] | Potency [17]

O=C(O)CCSSCCC(=O)O
inactive: Potency [1] | outcome [2] | outcome [3] | outcome [4] | outcome [6] | Potency [7] | outcome [8] | Potency [9] | Potency [10] | outcome [11] | max response [12] 7.07% | outcome [13] | outcome [14] | outcome [15] | outcome [16] | Potency [17]

From PubChem BioAssay (Tox21)
